# Experimental data from the supplement of paper PMC3414501.
# Structures can show the parent of a compound that is named as a salt. Values without a mark were called inactive.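 The calls were made as follows: active = score above 5; some higher scores were not called.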
# System: S. cerevisiae SK1 pCDA2-eGFP (USY613), sporulating
# Experiment: CDA2-GFP sporulation assay sensitivity score (z-score vs DMSO controls); higher = stronger inhibition of sporulation, active = hit call of the paper
row,SMILES,CDA2-GFP sporulation assay sensitivity score
1,"CN(CCOc1ccc(CC2SC(=O)NC2=O)cc1)c1ccccn1 (stereo not drawn) [Rosigltazone hydrochloride] (stock concentration (mM, diluted 1:100): 8.2)",-0.4
2,"CCc1ccc(CCOc2ccc(CC3SC(=O)NC3=O)cc2)nc1 (stereo not drawn) [Pioglitazone hydrochloride] (stock concentration (mM, diluted 1:100): 9.1)",2.87
3,"CC12CC3CC(C)(C1)CC(N)(C3)C2 [Memantine hydrochloride] (stock concentration (mM, diluted 1:100): 8.3)",2.32
4,"O=C1N[C@H](C(=O)O)CS1 [Procysteine] (stock concentration (mM, diluted 1:100): 10)",0.97
5,"CC(C)Oc1ccc2c(=O)c(-c3ccccc3)coc2c1 [Ipriflavone] (stock concentration (mM, diluted 1:100): 10)",-1.58
6,"COc1cccc2c1C(=O)c1c(O)c3c(c(O)c1C2=O)C[C@@](O)(C(=O)CO)C[C@@H]3O[C@H]1C[C@H](N)[C@@H](O)[C@H](C)O1 [Epirubicin hydrochloride] (stock concentration (mM, diluted 1:100): 9.4)",-0.4
7,"N#Cc1ccc(C(c2ccc(C#N)cc2)n2cncn2)cc1 [Letrozol] (stock concentration (mM, diluted 1:100): 10)",1.08
8,"O=C(NCCN1CCOCC1)c1ccc(Cl)cc1 [Moclobemide] (stock concentration (mM, diluted 1:100): 10)",0.72
9,"Cc1ncc([N+](=O)[O-])n1CCO [Metronidazole] (stock concentration (mM, diluted 1:100): 10)",0.28
10,"C=CC[C@@H]1/C=C(\C)C[C@H](C)C[C@H](OC)[C@H]2O[C@@](O)(C(=O)C(=O)N3CCCC[C@H]3C(=O)O[C@H](/C(C)=C/[C@@H]3CC[C@@H](O)[C@H](OC)C3)[C@H](C)[C@@H](O)CC1=O)[C@H](C)C[C@@H]2OC [Tacrolimus] (stock concentration (mM, diluted 1:100): 10)",0.75
11,"CCC(=O)O[C@]1(C(=O)SCF)[C@H](C)C[C@H]2[C@@H]3C[C@H](F)C4=CC(=O)C=C[C@]4(C)[C@@]3(F)[C@@H](O)C[C@@]21C [Fluticasone propionate] (stock concentration (mM, diluted 1:100): 10)",-2.57
12,"C[C@]12CC[C@@H]3c4ccc(OS(=O)(=O)O)cc4CC[C@H]3[C@@H]1CCC2=O (stock concentration (mM, diluted 1:100): 10)",4.09
13,"O=C(c1ccccc1)c1ccc2n1CCC2C(=O)O (stereo not drawn) [Toradol] (stock concentration (mM, diluted 1:100): 6.8)",-1.05
14,"NNCCc1ccccc1 [Phenelzine sulfate salt] (stock concentration (mM, diluted 1:100): 10)",1.83
15,"CC(C)NCC(O)COc1ccc(CCOCC2CC2)cc1 (stereo not drawn) [Betaxolol hydrochloride] (stock concentration (mM, diluted 1:100): 10)",7.8 (active)
16,"CC(C)C[C@H](NC(=O)[C@@H](COC(C)(C)C)NC(=O)[C@H](Cc1ccc(O)cc1)NC(=O)[C@H](CO)NC(=O)[C@H](Cc1c[nH]c2ccccc12)NC(=O)[C@H](Cc1cnc[nH]1)NC(=O)[C@@H]1CCC(=O)N1)C(=O)N[C@@H](CCCNC(=N)N)C(=O)N1CCC[C@H]1C(=O)NNC(N)=O [Goserelin acetate] (stock concentration (mM, diluted 1:100): 9.6)",0.53
17,"Clc1ccc2c(c1)CCc1cccnc1C2=C1CCNCC1 [Desloratadine] (stock concentration (mM, diluted 1:100): 10)",8.67
18,"COc1cccc2c1C(=O)c1c(O)c3c(c(O)c1C2=O)C[C@@](O)(C(=O)CO)C[C@@H]3O[C@H]1C[C@H](N)[C@H](O)[C@H](C)O1 [Doxorubicin hydrochloride] (stock concentration (mM, diluted 1:100): 9.4)",0.3
